Screens (PubChem BioAssay)
This is a sample that favours compounds with a hit; in the whole collection about 19% have one here.
ELG1 repair inh = ELG1-dependent DNA repair inhibition; HEK293T ELG1-luciferase reporter, luminescence, 16 h; DNA damage induced by 5-fluorouridine; Potency, µM (top dose mostly 46.1 µM), without a hit: at the highest dose activity change, negative = inhibition, actives largely listed as inhibitors; actives 2.3% (n = 330,000); AID 504467; note: potency is the fitted concentration of half-maximal effect; nearly all actives have a fitted effect of over 55% in size
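Luminescence from the luciferase reporter, measured 30 min after ONE-Glo reagent at room temperature, was the read-out. Beforehand, 2,000 cells per well were exposed for 16 hr at 37 °C to 5-fluorouridine together with compound or vehicle.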
TDP1 cell noCPT = qHTS for Inhibitors of human tyrosyl-DNA phosphodiesterase 1 (TDP1): qHTS in cells in absence of CPT. Potency, µM (doses to about 46.2 µM), inactives show top-dose activity change, negative = growth inhibition, most hits filed as inhibitors. DT40 Tdp1-/- hTDP1 cells, no CPT, ATP luminescence, 48 h. actives 15% (n = 420,000); note: potency is the fitted concentration of half-maximal effect; nearly all actives have a fitted effect of over 55% in size
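DT40 Tdp1-/-;hTDP1 cells, no CPT (DMSO vehicle only), 400 cells/well; compounds pin-transferred; ≥48 hr, 37 °C; CellTiter-Glo 30 min RT dark, luminescence read.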
HT1080-NT tox = kills 2HG-producing HT-1080-NT fibrosarcoma cells | HT-1080-NT fibrosarcoma viability, CellTiter-Glo ATP luminescence, 48 h | Potency, µM (series often up to 46.1 µM), for the others: top-dose activity, negative = less viability, most hits filed as cytotoxic | actives 1.6% (n = 360,000);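 note: NT is the 2HG producing partner of a matched IDH1 knockdown line; potency is the fitted concentration of half-maximal effect; 0% = DMSO-treated cells and -100% = media-only wells without cells; nearly all actives have a fitted effect of over 55% in size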
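Toxicity toward the 2HG-producing NT line was scored as %Activity, normalised to DMSO and no-cell wells, from CellTiter-Glo luminescence after 48 hours' treatment.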
DT40 TDP1 CPT = DT40-hTDP1 cell growth loss with CPT | chicken DT40 Tdp1-/-;hTDP1 cells + 20 nM CPT, ATP luminescence, 48 h | Potency, µM (series often up to 46.2 µM), for inactives: top-dose activity change, negative = growth inhibition, hits mostly inhibitors | actives 12% (n = 420,000) | AID 686979; note: potency is the fitted concentration of half-maximal effect; nearly all actives have a fitted effect of over 55% in size
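Chicken DT40 Tdp1-/- cells stably complemented with human TDP1 were seeded at 400 cells/well in medium containing 20 nM camptothecin, exposed to pin-transferred compounds, and grown at 37 °C for at least 48 hr. Viability was read as ATP luminescence.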
IL1B secr inh = inhibitors of inflammasome signaling (IL-1 beta secretion). THP-1 LPS/ATP IL-1B secretion, AlphaLISA, 16 h; active compounds read low. activity change, % at 57.5 µM. actives 4.7% (n = 360,000). AID 743279; in the data active = activity change below about -50%; inconclusive = mostly about -30% to -49%
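THP-1 cells pretreated 1 hr with compounds (up to 57.5 uM final), then stimulated with LPS (250 ng/mL final) plus ATP (1.25 mM final); secreted IL-1B measured by AlphaLISA after 16 hr, decreased signal indicating inhibition.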
HT1080 IDH1KD tx = HT-1080 IDH1 knockdown cell toxicity (counter line). HT-1080 IDH1 knockdown viability, ATP luminescence, 48 h. Potency, µM (titrated, usually from 46.1 µM), without a hit: top-dose activity, negative = toxicity, actives largely listed as cytotoxic. actives 2% (n = 360,000). AID 686971;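 note: potency is the fitted concentration of half-maximal effect; 0% = DMSO wells and -100% = cell-free medium wells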
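Assay cells: HT-1080 with IDH1 knockdown, 750 per well, RPMI/5% FBS. Exposure: 48 h at 37 °C following 2 h pre-incubation. Read: CellTiter-Glo luminescence; fitted concentration-response, curve class assigned.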
* marks the source's active call; other numbers are inactive results. Unless noted, calls come from the whole dose curve; as a rule, active = well fitted curve in the direction sought with a large enough effect; inconclusive = small, poorly fitted or top-dose-only effect, or another doubt; inactive = no such curve, though single readings can be large; an effect the other way counts as inactive or inconclusive. Unless noted, % is set by controls: 0 for no effect and ±100 for the full control effect.

O=C(Cn1cc(S(=O)(=O)Cc2ccc(F)cc2)c2ccccc21)NCc1ccccc1Cl was read as TDP1 cell noCPT 20.6µM* and DT40 TDP1 CPT inconclusive.
`O=C1CN(C(=O)c2ccc(Cl)c(S(=O)(=O)N3CCc4ccccc43)c2)c2ccccc2N1` gave ELG1 repair inh inconclusive, TDP1 cell noCPT 20.6µM*, HT1080-NT tox 7.31µM*, DT40 TDP1 CPT 16.4µM*, IL1B secr inh 2.4 and HT1080 IDH1KD tx inconclusive.
Cc1[nH]nc2c1-c1nc3ccccc3nc1C(C)(C)C2 was read as ELG1 repair inh 9.2µM*, TDP1 cell noCPT inconclusive, HT1080-NT tox -18.7%, DT40 TDP1 CPT inconclusive, IL1B secr inh -22.3 and HT1080 IDH1KD tx -21.9%.
CSc1ccc(C(=O)C2CCCN(C(=O)c3ccc4c(c3)no[n+]4[O-])C2)cc1 (configuration not stated) was read as ELG1 repair inh 21.0%, TDP1 cell noCPT 13µM*, HT1080-NT tox 26.0%, DT40 TDP1 CPT inconclusive, IL1B secr inh -67.0* and HT1080 IDH1KD tx -7.1%.
Screening COc1ccc(NC(=O)CSc2n[nH]c(=O)n2C2CC2)cc1OC returned ELG1 repair inh 20.5%, TDP1 cell noCPT -0.7%, HT1080-NT tox -0.8%, DT40 TDP1 CPT 8.5%, IL1B secr inh 22.3 and HT1080 IDH1KD tx -0.2%.
CC(C)c1ccc(NC(=O)CSc2nc(=O)[nH]c3c2CCCC3)cc1 was read as ELG1 repair inh -17.1%, TDP1 cell noCPT 20.6µM*, HT1080-NT tox -6.5%, DT40 TDP1 CPT inconclusive, IL1B secr inh 12.1 and HT1080 IDH1KD tx -10.3%.
Screening CCCc1c(C(=O)N2CCN(c3ccccc3OC)CC2)cnn1-c1ccccc1 returned ELG1 repair inh 16.4µM*, TDP1 cell noCPT 18.4µM*, HT1080-NT tox -10.1%, DT40 TDP1 CPT inconclusive, IL1B secr inh -1.8 and HT1080 IDH1KD tx -1.1%.
For CCOC(=O)c1ccccc1NC(=O)c1cc2c(=O)oc3ccc(C)cc3c2s1 the results were TDP1 cell noCPT -0.1% and DT40 TDP1 CPT 0.8%.
`NC(=O)CSc1nc2ccccc2c(=O)n1Cc1ccco1` gave ELG1 repair inh -4.0%, TDP1 cell noCPT -16.9%, HT1080-NT tox 8.2%, DT40 TDP1 CPT -3.2%, IL1B secr inh -0.9 and HT1080 IDH1KD tx -1.7%.
`CCCCC(=O)N(C)c1c(CC)nc2c(OCCC)cccn12` gave TDP1 cell noCPT -23.3%, HT1080-NT tox 0.7%, DT40 TDP1 CPT -28.6%, IL1B secr inh 17.4 and HT1080 IDH1KD tx 0.0%.
CCOC(=O)c1cc(OCC(=O)NC(C)C(C)C)cc(C(=O)OCC)c1 (configuration not stated) was read as ELG1 repair inh -5.0%, TDP1 cell noCPT -18.6%, HT1080-NT tox -0.4%, DT40 TDP1 CPT -2.0%, IL1B secr inh 4.7 and HT1080 IDH1KD tx -7.1%.
`Clc1ccc(Cn2nnc3ccccc32)cc1` gave ELG1 repair inh 1.5%, TDP1 cell noCPT -1.8%, HT1080-NT tox -1.2%, DT40 TDP1 CPT -6.2%, IL1B secr inh 7.2 and HT1080 IDH1KD tx -3.3%.
Screening CC(=O)NC(c1ccccc1)c1nc(/C=C/c2ccccc2)cs1 (configuration not stated) returned TDP1 cell noCPT inconclusive, HT1080-NT tox 0.2%, DT40 TDP1 CPT inconclusive, IL1B secr inh -11.3 and HT1080 IDH1KD tx 3.3%.
FC(F)(F)c1ccc(/C=N/NC(=S)NC2CCCCC2)cc1 was read as ELG1 repair inh -18.5%, TDP1 cell noCPT 5.8µM*, HT1080-NT tox -18.8%, DT40 TDP1 CPT inconclusive, IL1B secr inh 1.9 and HT1080 IDH1KD tx -25.6%.
`CN(C)CCNCc1ccc(OC2CCCC2)cc1` gave ELG1 repair inh -4.7%, TDP1 cell noCPT inconclusive, HT1080-NT tox -22.6%, DT40 TDP1 CPT inconclusive, IL1B secr inh 0.0 and HT1080 IDH1KD tx -6.1%.
For CN(C)Cc1nc2c(c(=O)[nH]1)C(C)(C)Cc1ccccc1-2 the results were ELG1 repair inh -1.2%, TDP1 cell noCPT 10.7%, HT1080-NT tox -0.5%, DT40 TDP1 CPT -3.3%, IL1B secr inh -2.8 and HT1080 IDH1KD tx 0.3%.
For COc1cc(/C=C2\SC(=S)N(CCCCC(=O)O)C2=O)ccc1OS(=O)(=O)c1ccc(C)cc1 the results were ELG1 repair inh 26.0%, TDP1 cell noCPT inconclusive, HT1080-NT tox -2.3%, DT40 TDP1 CPT inconclusive, IL1B secr inh -87.3* and HT1080 IDH1KD tx -8.7%.
`CCOc1ccc2c(c1)sc(N)[n+]2Cc1cc(C)cc2cccnc12` gave ELG1 repair inh inconclusive, TDP1 cell noCPT 1.03µM*, HT1080-NT tox 6.51µM*, DT40 TDP1 CPT 1.03µM*, IL1B secr inh -92.2* and HT1080 IDH1KD tx 3.26µM*.
CC1(/[N+]([O-])=C\c2ccccc2F)CCCCC1=O (configuration not stated) was read as ELG1 repair inh 0.0%, TDP1 cell noCPT 2.0%, HT1080-NT tox 13.9%, DT40 TDP1 CPT 9.3%, IL1B secr inh -12.7 and HT1080 IDH1KD tx 16.2%.
`Cc1ccccc1C(=O)Nc1ccccc1N1CCCCC1` gave ELG1 repair inh -7.4%, TDP1 cell noCPT 16.4µM*, HT1080-NT tox -15.8%, DT40 TDP1 CPT inconclusive, IL1B secr inh 36.6 and HT1080 IDH1KD tx -17.5%.
Screening CCCOc1ccc(NC(=O)CC2C(=O)N(c3cccc(OC)c3)C(=O)N2Cc2cccs2)cc1 (configuration not stated) returned TDP1 cell noCPT 20.6µM* and DT40 TDP1 CPT inconclusive.
C/C(=N/NC(=O)Cc1cccs1)c1ccco1 was read as ELG1 repair inh 14.3%, TDP1 cell noCPT 23.1µM*, HT1080-NT tox 13.2%, DT40 TDP1 CPT inconclusive, IL1B secr inh -1.5 and HT1080 IDH1KD tx 14.3%.
`CCOC(=O)c1cc(-c2ccccc2)n(CCC(=O)NCCc2ccc(OC)c(OC)c2)c1C` gave TDP1 cell noCPT 23.1µM* and DT40 TDP1 CPT 20.6µM*.
Screening CC(C)CCN(C(=O)Nc1ccc(Cl)c(Cl)c1)C1CCN(C(C)C)CC1 returned TDP1 cell noCPT 14.6µM* and DT40 TDP1 CPT 14.6µM*.
`Cc1cc(C(=O)NC2CCCC2)c2ccccc2n1` gave ELG1 repair inh -0.7%, TDP1 cell noCPT 8.2%, HT1080-NT tox 1.3%, DT40 TDP1 CPT 22.3%, IL1B secr inh 2.1 and HT1080 IDH1KD tx 1.6%.
